Measurements reported in ChEMBL document CHEMBL5308504, “Tm Shift (DSF) assay results for EUbOPEN Chemogenomics Library” (2023).
Values joined by “and” are separate entries in the source; they are usually repeats but may differ in a detail not shown here. Identical values can stand only once.

Tests used:
Details in all cases: Compound concentration 20.0 uM, Protein concentration 2.0 uM, Result type QC Liability
[1] = target: Tyrosine-protein kinase ABL1 (Homo sapiens) (UniProt P00519)
[2] = target: Cyclin-dependent kinase 2 (Homo sapiens) (UniProt P24941)
[3] = target: Casein kinase I isoform delta (Homo sapiens) (UniProt P48730)
Casein kinase I isoform delta (Homo sapiens), sequence (P48730 whole entry, looked up, canonical isoform): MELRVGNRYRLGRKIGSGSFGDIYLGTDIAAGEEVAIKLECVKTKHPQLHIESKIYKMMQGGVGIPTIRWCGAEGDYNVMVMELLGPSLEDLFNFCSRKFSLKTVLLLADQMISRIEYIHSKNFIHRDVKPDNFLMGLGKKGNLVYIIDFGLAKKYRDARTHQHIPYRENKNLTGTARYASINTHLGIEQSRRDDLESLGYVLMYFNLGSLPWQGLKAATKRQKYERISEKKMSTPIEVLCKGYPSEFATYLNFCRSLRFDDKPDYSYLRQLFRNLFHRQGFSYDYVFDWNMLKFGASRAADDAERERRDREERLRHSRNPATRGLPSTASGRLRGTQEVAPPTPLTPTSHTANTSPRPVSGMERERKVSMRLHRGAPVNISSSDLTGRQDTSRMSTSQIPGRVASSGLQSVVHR

[4] = target: Glycogen synthase kinase-3 beta (Homo sapiens) (UniProt P49841)
Glycogen synthase kinase-3 beta (Homo sapiens), sequence (P49841 whole entry, looked up): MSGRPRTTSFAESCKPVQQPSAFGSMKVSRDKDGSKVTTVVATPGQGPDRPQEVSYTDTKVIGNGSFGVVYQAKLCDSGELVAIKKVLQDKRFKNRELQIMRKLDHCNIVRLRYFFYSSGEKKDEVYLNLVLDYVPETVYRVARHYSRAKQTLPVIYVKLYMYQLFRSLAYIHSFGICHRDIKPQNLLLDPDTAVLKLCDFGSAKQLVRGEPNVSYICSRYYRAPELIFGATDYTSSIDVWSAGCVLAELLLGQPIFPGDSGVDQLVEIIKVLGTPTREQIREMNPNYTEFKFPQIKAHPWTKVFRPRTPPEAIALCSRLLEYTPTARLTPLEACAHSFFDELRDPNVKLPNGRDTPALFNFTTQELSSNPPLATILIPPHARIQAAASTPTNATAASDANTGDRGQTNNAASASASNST

[5] = target: Mitogen-activated protein kinase 1 (Homo sapiens) (UniProt P28482)
Mitogen-activated protein kinase 1 (Homo sapiens), sequence (P28482 whole entry): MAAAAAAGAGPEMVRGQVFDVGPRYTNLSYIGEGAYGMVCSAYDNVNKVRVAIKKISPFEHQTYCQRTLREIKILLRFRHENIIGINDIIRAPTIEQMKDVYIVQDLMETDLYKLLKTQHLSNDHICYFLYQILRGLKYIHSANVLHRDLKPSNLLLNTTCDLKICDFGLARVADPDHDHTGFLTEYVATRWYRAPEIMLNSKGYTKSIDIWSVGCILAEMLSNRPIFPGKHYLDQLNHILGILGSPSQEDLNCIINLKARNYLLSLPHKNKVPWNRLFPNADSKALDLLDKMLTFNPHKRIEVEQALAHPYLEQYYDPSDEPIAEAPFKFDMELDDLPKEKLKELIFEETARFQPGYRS

[6] = target: T1, Aurora kinase A (Homo sapiens) (UniProt O14965)
T1 sequence (whole entry): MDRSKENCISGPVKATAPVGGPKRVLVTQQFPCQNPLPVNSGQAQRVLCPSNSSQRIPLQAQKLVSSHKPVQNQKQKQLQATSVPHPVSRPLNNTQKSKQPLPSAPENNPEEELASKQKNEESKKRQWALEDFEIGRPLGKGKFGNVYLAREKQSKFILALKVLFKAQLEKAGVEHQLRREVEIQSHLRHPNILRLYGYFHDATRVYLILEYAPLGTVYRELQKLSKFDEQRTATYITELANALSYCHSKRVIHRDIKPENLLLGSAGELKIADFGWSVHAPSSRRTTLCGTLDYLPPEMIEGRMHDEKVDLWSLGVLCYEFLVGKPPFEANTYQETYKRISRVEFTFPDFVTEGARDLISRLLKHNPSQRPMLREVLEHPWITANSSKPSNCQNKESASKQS

Tyrosine-protein kinase ABL1 (Homo sapiens), sequence (P00519 whole entry): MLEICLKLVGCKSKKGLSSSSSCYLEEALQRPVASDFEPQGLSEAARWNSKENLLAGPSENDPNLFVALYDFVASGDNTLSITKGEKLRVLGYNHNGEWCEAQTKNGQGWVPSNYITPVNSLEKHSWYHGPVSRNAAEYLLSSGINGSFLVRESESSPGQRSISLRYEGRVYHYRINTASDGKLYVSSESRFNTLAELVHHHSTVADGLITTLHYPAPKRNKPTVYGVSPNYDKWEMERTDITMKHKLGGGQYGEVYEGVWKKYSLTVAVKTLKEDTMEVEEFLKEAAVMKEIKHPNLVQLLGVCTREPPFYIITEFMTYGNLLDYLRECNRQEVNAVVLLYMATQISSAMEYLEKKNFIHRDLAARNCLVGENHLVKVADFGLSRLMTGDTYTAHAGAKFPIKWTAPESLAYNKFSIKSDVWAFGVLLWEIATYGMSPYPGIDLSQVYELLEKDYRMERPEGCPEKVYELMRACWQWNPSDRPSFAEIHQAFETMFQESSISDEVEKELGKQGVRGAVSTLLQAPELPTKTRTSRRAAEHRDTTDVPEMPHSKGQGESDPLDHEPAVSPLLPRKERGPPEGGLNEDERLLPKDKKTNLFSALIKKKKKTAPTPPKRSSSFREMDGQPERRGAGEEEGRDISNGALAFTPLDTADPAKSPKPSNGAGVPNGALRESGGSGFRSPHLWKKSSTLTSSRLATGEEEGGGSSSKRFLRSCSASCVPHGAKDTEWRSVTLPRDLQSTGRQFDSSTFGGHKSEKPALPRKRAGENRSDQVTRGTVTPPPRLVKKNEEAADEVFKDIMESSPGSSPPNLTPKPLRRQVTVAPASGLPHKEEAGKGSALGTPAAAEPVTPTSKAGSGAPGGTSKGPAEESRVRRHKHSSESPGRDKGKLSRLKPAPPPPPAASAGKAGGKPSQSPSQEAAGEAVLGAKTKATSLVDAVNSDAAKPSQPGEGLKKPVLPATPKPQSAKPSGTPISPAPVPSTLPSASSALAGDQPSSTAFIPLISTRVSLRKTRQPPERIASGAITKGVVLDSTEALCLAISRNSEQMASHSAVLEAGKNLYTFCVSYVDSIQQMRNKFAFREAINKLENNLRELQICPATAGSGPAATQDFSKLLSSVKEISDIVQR

SMILES	ΔTm [1]	ΔTm [2]	ΔTm [3]	ΔTm [4]	ΔTm [5]	ΔTm [6]
Cn1cc(C(=O)O)c2ccc(N3CCC(OCc4c(-c5c(Cl)cccc5Cl)noc4C4CC4)CC3)cc21	0.5 °C	0.93 °C	1.17 °C	0.23 °C	0.52 °C	-1.5 °C
COc1cc2c(cc1CC=C(C)C)C(=O)C[C@@H](c1ccc(O)cc1)O2	0.53 °C	1.21 °C	1.23 °C	-0.03 °C	0.34 °C	-1.38 °C
O=C(O)/C=C/c1ccc(Cn2ccnc2)cc1	0.1 °C	0.39 °C	0.22 °C	0.69 °C	0.29 °C	0.06 °C
CP(C)(=O)c1ccc(CNC(=O)C2CCN(S(=O)(=O)c3cc(Cl)cc(Cl)c3)CC2)cc1	0.74 °C	0.5 °C	0.35 °C	-0.16 °C	0.45 °C	-0.19 °C
COc1cc(N[C@@H]2CCCC[C@]2(O)C(F)(F)F)ccc1F	0.29 °C	0.72 °C	0.65 °C	-0.31 °C	0.4 °C	-1.49 °C
CCn1c(-c2nonc2N)nc2ccccc21	0.33 °C	0.64 °C	0.5 °C	4.22 °C	0.41 °C	1.84 °C
O=C(CCCN1CCC(O)(c2ccc(Cl)cc2)CC1)c1ccc(F)cc1	0.25 °C	0.82 °C	0.25 °C	-0.66 °C	0.38 °C	-0.3 °C
CNC(=O)c1nnc(NC(=O)C2CC2)cc1Nc1cccc(-c2ncn(C)n2)c1OC	3.38 °C	0.57 °C	0.11 °C	5.87 °C	0.36 °C	0.41 °C
CC(=O)N1CCN([C@H]2CCC[C@@H](NC(=O)c3cc4c(F)ccc(C)c4[nH]3)C2)CC1	0.29 °C	0.89 °C	0.05 °C	-0.56 °C	0.42 °C	-0.61 °C
CC[C@H](CC(=O)O)n1c(=O)c2ncccc2n(Cc2cn(C)c3cc(C)cc(C)c23)c1=O	-0.39 °C and 0.26 °C	0.68 °C and 0.96 °C	0.28 °C and -0.08 °C	-0.11 °C and -0.78 °C	0.08 °C and 0.23 °C	-0.13 °C and 0.01 °C
CCC(C(=O)Nc1ccc(-c2cc3ccccc3s2)c(C(N)=O)c1)c1nccs1 (stereo not given)	0.88 °C	0.25 °C	0.47 °C	0.69 °C	0.41 °C	0.34 °C
CCc1ncnc(N2CCN(C(C)=O)CC2)c1C#Cc1ccc(N)nc1	0.27 °C	0.16 °C	1.03 °C	-0.12 °C	0.42 °C	-0.14 °C
CC(=O)N1CCC(c2ccc(C(=O)NC(=N)N)cc2C(F)(F)F)CC1	-0.81 °C	0.95 °C	0.37 °C	-0.64 °C	0.32 °C	0.44 °C
CNC(=O)c1cc(C(=O)N[C@H]2[C@@H]3COC[C@@H]32)cc2c1O[C@H](CF)[C@H]2c1ccccc1	0.27 °C	0.34 °C	0.02 °C	-0.78 °C	0.3 °C	0.31 °C
CN1CCCN(C(=O)c2cccc(-c3ccc(/C=C4/C(=O)Nc5ccc(Cl)cc54)o3)c2)CC1	1.94 °C	2.38 °C	2.04 °C	5.85 °C	-0.12 °C	1.88 °C
COc1ccccc1[C@@H]1CNCCC12CCN(C(=O)[C@](OC)(c1ccccc1)C(F)(F)F)CC2	0.26 °C	0.48 °C	0.35 °C	-1.18 °C	-0.22 °C	-0.11 °C
CC(=O)c1c(C)c2cnc(Nc3ccc(N4CCN(CCCCNC(=O)COc5cccc6c5C(=O)N(C5CCC(=O)NC5=O)C6=O)CC4)cn3)nc2n(C2CCCC2)c1=O (stereo not given)	0.12 °C	0.59 °C	0.26 °C	0.7 °C	0.16 °C	-0.33 °C
CNC(=O)COc1cc2cc(Nc3nc(N4CCC(C(=O)N(C)C)CC4)ncc3Cl)cc(OC)c2n(C)c1=O	-0.18 °C	-0.4 °C	0.17 °C	-0.71 °C	0.01 °C	-0.26 °C
CC(=O)Nc1ncc(CN2CCC[C@H](Cc3cc(C)nc(C)c3)C2)s1	0.26 °C	-0.34 °C	-0.41 °C	-0.15 °C	0.35 °C	0.39 °C
O=C(Nc1cccc(Nc2nccc(Nc3cccc(C(F)(F)F)c3)n2)c1)C1CC1	1.63 °C	1.44 °C	1.09 °C	3.86 °C	0.42 °C	–
CC1=C(C(=O)OCCO)[C@@H](c2ccc(C#N)cc2)NC(=O)N1c1cccc(C(F)(F)F)c1	-0.45 °C	-0.38 °C	0.44 °C	-0.19 °C	0.15 °C	-0.11 °C
Cn1nccc1-c1ccc(Sc2cccc(C3(C(N)=O)CCOCC3)c2)cc1	-0.11 °C	0.88 °C	-0.02 °C	-1.17 °C	0.22 °C	0.6 °C
C[C@@H]1Cc2c([nH]c3ccccc23)[C@@H](c2c(F)cc(/C=C/C(=O)O)cc2F)N1CC(C)(C)F	-0.24 °C	-0.07 °C	0.64 °C	0 °C	0.55 °C	-0.16 °C
O=C(N[C@H](Cc1ccccc1)C(=O)O)c1cccc(OCc2cccnc2)c1	0.31 °C	1.19 °C	-0.02 °C	0.45 °C	0.21 °C	-0.05 °C
Cc1cc(Cn2c(N3CC4(CNC4)C3)nc3c(N4CCN(C)CC4)cc(Cl)cc32)cc(C)c1F	0.24 °C	0.83 °C	0.19 °C	0.34 °C	0.58 °C	0.07 °C
Fc1cccc(-n2cnc3c(NCc4nc5c(F)c(F)ccc5[nH]4)nc(N4CCOCC4)nc32)c1	1.99 °C	0.74 °C	3.88 °C	1.83 °C	0.22 °C	0.74 °C

SMILES	ΔTm [1]	ΔTm [2]	ΔTm [3]	ΔTm [4]	ΔTm [5]	ΔTm [6]
Cc1nc2ccc(Oc3ccc(F)cc3)cc2c(=O)n1C[C@H]1CCCN(C(C)C)C1	0.92 °C	0.32 °C	0.35 °C	-0.38 °C	0.41 °C	0.12 °C
CCc1ccc(-c2ncn(CC3(F)CCN(C)CC3)c2-c2ccnc3[nH]ccc23)nc1	0.05 °C	0.87 °C	0.57 °C	-0.72 °C	0.39 °C	-1.06 °C
CCOC(=O)c1cc2cc(-c3cc(C(=O)NCc4ccc(C(=O)O)cc4)nn3C)ccc2[nH]1	0.13 °C	-0.6 °C	0.53 °C	0.78 °C	-0.1 °C	1.73 °C
Cc1cc2c(-c3ccco3)cnc(N[C@@H]3CCN(C)C[C@H]3C(=O)NC3CCCCC3)c2[nH]c1=O	0.07 °C	0.91 °C	-0.09 °C	-0.51 °C	0.54 °C	0.79 °C
COc1cc(Oc2nc(-c3ccc(NC(=O)C4CCOC4)cc3)nn3c(C)nc(C)c23)cc(OC)c1OC (stereo not given)	0.18 °C	0.72 °C	0.03 °C	-0.39 °C	0.18 °C	0.1 °C
Cn1cc(-c2ccc(N(C(=O)NCc3ccccc3)[C@H]3CC[C@H](Nc4ccc(C#N)cn4)CC3)cc2)ccc1=O	0.13 °C	0.7 °C	0.29 °C	0.01 °C	-0.4 °C	-0.15 °C
COc1cc(C)c(S(=O)(=O)N(C)CCOCC(=O)N(C)[C@H]2CCC[C@@H](N3CCN(C)CC3)C2)c(C)c1	-0.63 °C	0.33 °C	0.16 °C	-0.91 °C	-0.21 °C	-0.27 °C
Cn1c(C2(NC(=O)c3ccc4c(C5CCCC5)c(-c5ncc(Br)cn5)n(C)c4c3)CCC2)nc2ccc(/C=C/C(=O)O)cc21	-0.54 °C and 0.85 °C	-2.05 °C and -1.62 °C	-3.08 °C and -1.06 °C	-3.92 °C and -2.25 °C	-2.08 °C and -0.58 °C	-1.12 °C and -3.19 °C
CCCCc1c(-c2ccccc2)nc(N)nc1-c1ccc(OCc2ccccc2)c(F)c1F	-0.08 °C	-0.31 °C	-3.97 °C	-3.51 °C	0 °C	-1.37 °C
COc1ccc(CC[C@@H](OC(=O)[C@H]2CCCCN2C(=O)[C@@H](c2cc(OC)c(OC)c(OC)c2)C2CCCCC2)c2cccc(OCCN3CCOCC3)c2)cc1OC	-1.34 °C	-4.12 °C	-1.85 °C	-1.12 °C	-0.42 °C	-1.27 °C
O=C(O)[C@]1(Cc2cccc(Nc3nccs3)n2)CC[C@@H](Oc2cccc(Cl)c2F)CC1	17.2 °C	5.36 °C	1.53 °C	8.49 °C	1.32 °C	25.4 °C
c1ccc(C2CCN(c3cnc4c(N5CCOCC5)nccn34)CC2)cc1	0.01 °C	0.19 °C	0.18 °C	-0.6 °C	0.57 °C	-0.14 °C
O=C(O)CCCc1cc2cc(Cl)ccc2n1S(=O)(=O)c1ccc2ncsc2c1	0.34 °C	0.24 °C	1.03 °C	-2.46 °C	0.26 °C	-0.83 °C
CC(C)(O)c1cn(-c2ccc(-c3cccc(S(C)(=O)=O)c3)cc2)c(C(C)(C)c2ccccc2Cl)n1	-1.7 °C	0.08 °C	-0.27 °C	-0.99 °C	0.15 °C	-3.66 °C
Cc1cn([C@H](C)CC#N)c(=O)c2cc(Cn3nc(C(F)F)cc3Cl)nn12	0.14 °C	-0.62 °C	-0.16 °C	-0.46 °C	0.16 °C	-1.16 °C
CC1CCN(C(=O)[C@@H](CCn2cccc2C#N)NS(=O)(=O)c2cccc3[nH]ccc23)CC1	0.25 °C	0.59 °C	0.33 °C	-0.44 °C	-8.81 °C	0.05 °C
CC#CC(=O)N1CCN(c2nc(-c3ccc(Oc4ccccc4)cc3)c(C(N)=O)s2)CC1	-0.27 °C	-1.44 °C	-8 °C	-2.57 °C	-9.83 °C	-1.3 °C
COc1cc(-c2cc3ncccc3c(O[C@H](C)[C@H]3CNC(=O)C3)n2)cc(OC)c1OC	3.69 °C and 3.1 °C	0.94 °C	3.55 °C and 2.97 °C	-0.33 °C and -0.99 °C	1.84 °C and 1.51 °C	9.58 °C and 8.08 °C
CNC(=O)COc1cc2cc(Nc3nc(N4C[C@H](C)C[C@H](C)C4)ncc3Cl)ccc2n(C)c1=O	-0.28 °C	0.46 °C	0.11 °C	-0.11 °C	0.15 °C	0.07 °C
CCCCOc1c(C(=O)c2c(F)cc(C)cc2F)c[nH]c2nncc1-2	0.35 °C	2.95 °C	0.13 °C	0.42 °C	0.05 °C	0.96 °C
COc1cc2ncnc(N[C@H](C)c3ccccc3)c2cc1OC1CCN(S(C)(=O)=O)CC1	1.29 °C	0.54 °C	0.38 °C	0.09 °C	0.1 °C	0.05 °C
Clc1cccc(Nc2nccc(NCCCN3CCOCC3)n2)c1	1.3 °C	1.43 °C	0.64 °C	5.39 °C	0.32 °C	2.47 °C
Cn1nc(C(=O)NCc2ccc(C(=O)O)cc2)cc1-c1ccc2[nH]ccc2c1	0.76 °C	0.58 °C	0.39 °C	-0.55 °C	0.47 °C	0.09 °C
CCN(C(=O)c1cc(F)ccc1Oc1cncnc1N1CC2(CCN(C[C@H]3CC[C@H](NS(=O)(=O)CC)CC3)CC2)C1)C(C)C	0.01 °C	0.94 °C	-0.25 °C	-0.47 °C	0.35 °C	-1.01 °C
CNc1nc(-c2ccc3c(N)n[nH]c3c2)cc(N2C[C@@H](C(=O)NC3CCCCC3)CC[C@H]2C)n1	0.49 °C	-0.54 °C	0.18 °C	0.25 °C	0.38 °C	2.89 °C
